The record followed here is ChEMBL document CHEMBL1961873, “Compounds: GSK PKIS; Assays: Nanosyn kinase panel” (2012).

Assay [1] relates to Proto-oncogene tyrosine-protein kinase receptor Ret (Homo sapiens), P07949 [Y791F]. The conditions noted are these: at 1 µM.
The target in assay [2] is Macrophage-stimulating protein receptor (Homo sapiens) (UniProt Q04912). The conditions noted are these: at 0.1 µM.
For assay [3] the target is unchanged. The conditions noted are these: at 1 µM.
In assay [4] the target is Proto-oncogene tyrosine-protein kinase ROS (Homo sapiens) (UniProt P08922). The conditions noted are these: at 0.1 µM.
Chain of Proto-oncogene tyrosine-protein kinase ROS (Homo sapiens) (P08922 whole entry): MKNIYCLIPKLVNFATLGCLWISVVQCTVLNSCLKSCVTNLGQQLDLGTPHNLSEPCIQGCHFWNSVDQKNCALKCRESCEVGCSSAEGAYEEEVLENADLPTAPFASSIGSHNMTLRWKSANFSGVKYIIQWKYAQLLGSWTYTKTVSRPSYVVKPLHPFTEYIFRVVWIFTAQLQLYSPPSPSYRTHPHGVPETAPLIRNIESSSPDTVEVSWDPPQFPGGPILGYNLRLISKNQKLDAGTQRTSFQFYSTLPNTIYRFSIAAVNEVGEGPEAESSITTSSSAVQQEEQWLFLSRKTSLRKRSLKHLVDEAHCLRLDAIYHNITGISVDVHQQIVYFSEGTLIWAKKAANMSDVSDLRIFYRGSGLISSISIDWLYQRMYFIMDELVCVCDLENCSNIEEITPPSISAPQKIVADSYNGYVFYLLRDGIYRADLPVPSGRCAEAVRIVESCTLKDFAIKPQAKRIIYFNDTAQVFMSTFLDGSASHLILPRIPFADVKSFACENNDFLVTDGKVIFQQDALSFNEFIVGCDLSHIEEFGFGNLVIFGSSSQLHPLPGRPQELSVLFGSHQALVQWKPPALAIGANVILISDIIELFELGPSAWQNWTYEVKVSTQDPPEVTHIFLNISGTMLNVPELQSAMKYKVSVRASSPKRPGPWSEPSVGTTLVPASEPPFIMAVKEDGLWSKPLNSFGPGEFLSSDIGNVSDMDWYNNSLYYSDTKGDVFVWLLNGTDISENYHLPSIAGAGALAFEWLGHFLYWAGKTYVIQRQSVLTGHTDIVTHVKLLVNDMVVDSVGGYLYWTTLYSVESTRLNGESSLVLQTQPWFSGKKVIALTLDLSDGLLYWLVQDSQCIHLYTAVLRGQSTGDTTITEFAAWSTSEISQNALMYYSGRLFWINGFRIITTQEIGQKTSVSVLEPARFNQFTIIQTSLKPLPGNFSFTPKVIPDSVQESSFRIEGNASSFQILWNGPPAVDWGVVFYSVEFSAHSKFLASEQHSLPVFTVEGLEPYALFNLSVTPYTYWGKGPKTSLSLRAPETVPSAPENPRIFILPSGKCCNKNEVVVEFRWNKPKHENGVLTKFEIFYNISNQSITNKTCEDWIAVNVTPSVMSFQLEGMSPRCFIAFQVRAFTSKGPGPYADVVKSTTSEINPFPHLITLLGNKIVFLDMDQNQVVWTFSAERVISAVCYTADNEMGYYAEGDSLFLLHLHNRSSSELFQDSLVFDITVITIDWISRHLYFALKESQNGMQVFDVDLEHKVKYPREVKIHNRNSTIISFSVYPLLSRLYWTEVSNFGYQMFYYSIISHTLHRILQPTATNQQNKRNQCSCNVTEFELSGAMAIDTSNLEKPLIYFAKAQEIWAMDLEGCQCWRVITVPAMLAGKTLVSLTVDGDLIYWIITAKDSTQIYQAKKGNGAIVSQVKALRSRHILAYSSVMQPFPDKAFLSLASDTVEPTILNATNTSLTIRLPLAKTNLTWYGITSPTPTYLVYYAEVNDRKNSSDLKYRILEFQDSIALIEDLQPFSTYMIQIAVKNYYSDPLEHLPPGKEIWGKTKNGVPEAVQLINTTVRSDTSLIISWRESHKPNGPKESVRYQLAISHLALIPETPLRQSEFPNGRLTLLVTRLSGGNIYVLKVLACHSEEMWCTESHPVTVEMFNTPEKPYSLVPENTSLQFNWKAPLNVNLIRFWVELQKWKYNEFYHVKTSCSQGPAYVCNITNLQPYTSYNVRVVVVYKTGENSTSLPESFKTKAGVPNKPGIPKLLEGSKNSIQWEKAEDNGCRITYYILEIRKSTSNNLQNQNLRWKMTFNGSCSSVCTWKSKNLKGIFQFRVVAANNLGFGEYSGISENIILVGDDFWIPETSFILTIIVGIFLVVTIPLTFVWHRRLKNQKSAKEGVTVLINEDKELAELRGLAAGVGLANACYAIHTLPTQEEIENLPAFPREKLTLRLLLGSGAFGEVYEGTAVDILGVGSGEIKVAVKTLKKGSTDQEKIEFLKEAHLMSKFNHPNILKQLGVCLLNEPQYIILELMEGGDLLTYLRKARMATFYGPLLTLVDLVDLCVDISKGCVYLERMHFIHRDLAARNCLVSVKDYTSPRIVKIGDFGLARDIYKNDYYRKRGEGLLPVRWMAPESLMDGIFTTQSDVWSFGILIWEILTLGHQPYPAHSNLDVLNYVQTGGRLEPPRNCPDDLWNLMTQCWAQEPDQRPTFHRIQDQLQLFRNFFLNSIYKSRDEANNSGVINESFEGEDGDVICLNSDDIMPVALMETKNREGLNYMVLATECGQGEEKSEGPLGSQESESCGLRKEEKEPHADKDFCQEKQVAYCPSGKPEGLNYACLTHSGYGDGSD
The target is the same in assay [5]. The conditions noted are these: at 1 µM.
The target of assay [6] is Proto-oncogene tyrosine-protein kinase Src (Homo sapiens) (UniProt P12931). The conditions noted are these: at 0.1 µM.
Chain of Proto-oncogene tyrosine-protein kinase Src (Homo sapiens) (P12931 2-536 limits assumed): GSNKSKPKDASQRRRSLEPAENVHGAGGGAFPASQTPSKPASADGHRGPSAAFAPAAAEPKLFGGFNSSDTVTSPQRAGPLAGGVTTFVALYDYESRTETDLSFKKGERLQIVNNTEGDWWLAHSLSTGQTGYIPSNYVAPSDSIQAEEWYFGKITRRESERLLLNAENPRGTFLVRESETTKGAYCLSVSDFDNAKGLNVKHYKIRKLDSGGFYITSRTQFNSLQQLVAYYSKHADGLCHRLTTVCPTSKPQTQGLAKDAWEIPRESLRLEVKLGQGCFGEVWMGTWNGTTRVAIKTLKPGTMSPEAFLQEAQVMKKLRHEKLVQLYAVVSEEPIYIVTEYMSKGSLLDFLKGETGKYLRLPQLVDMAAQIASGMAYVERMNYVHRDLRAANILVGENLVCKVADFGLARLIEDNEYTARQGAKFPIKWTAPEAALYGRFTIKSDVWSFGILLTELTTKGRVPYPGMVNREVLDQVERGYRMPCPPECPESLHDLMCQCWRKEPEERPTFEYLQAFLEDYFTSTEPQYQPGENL
The target is the same in assay [7]. The conditions noted are these: at 1 µM.
Assay [8] concerns the target Tyrosine-protein kinase Srms (Homo sapiens) (UniProt Q9H3Y6). The conditions noted are these: at 0.1 µM.
For assay [9] the target is unchanged. The conditions noted are these: at 1 µM.
Assay [10] deals with Tyrosine-protein kinase SYK (Homo sapiens) (UniProt P43405). The conditions noted are these: at 0.1 µM.

Chain of Tyrosine-protein kinase Srms (Homo sapiens) (Q9H3Y6 whole entry): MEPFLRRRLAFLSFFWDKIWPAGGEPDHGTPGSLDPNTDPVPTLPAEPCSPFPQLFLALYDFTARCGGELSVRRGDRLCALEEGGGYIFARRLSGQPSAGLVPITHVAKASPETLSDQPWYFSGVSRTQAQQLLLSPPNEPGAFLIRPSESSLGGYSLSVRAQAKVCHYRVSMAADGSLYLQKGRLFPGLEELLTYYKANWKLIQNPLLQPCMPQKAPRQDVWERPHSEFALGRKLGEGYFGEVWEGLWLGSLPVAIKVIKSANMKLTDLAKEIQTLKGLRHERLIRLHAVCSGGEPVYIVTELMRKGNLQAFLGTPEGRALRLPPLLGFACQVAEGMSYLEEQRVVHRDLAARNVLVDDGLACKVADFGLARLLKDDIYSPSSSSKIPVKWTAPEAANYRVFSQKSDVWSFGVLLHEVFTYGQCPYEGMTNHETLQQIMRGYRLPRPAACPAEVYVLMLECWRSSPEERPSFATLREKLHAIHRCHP
Chain of Proto-oncogene tyrosine-protein kinase receptor Ret (Homo sapiens), P07949 [Y791F] (P07949 whole entry Y791F): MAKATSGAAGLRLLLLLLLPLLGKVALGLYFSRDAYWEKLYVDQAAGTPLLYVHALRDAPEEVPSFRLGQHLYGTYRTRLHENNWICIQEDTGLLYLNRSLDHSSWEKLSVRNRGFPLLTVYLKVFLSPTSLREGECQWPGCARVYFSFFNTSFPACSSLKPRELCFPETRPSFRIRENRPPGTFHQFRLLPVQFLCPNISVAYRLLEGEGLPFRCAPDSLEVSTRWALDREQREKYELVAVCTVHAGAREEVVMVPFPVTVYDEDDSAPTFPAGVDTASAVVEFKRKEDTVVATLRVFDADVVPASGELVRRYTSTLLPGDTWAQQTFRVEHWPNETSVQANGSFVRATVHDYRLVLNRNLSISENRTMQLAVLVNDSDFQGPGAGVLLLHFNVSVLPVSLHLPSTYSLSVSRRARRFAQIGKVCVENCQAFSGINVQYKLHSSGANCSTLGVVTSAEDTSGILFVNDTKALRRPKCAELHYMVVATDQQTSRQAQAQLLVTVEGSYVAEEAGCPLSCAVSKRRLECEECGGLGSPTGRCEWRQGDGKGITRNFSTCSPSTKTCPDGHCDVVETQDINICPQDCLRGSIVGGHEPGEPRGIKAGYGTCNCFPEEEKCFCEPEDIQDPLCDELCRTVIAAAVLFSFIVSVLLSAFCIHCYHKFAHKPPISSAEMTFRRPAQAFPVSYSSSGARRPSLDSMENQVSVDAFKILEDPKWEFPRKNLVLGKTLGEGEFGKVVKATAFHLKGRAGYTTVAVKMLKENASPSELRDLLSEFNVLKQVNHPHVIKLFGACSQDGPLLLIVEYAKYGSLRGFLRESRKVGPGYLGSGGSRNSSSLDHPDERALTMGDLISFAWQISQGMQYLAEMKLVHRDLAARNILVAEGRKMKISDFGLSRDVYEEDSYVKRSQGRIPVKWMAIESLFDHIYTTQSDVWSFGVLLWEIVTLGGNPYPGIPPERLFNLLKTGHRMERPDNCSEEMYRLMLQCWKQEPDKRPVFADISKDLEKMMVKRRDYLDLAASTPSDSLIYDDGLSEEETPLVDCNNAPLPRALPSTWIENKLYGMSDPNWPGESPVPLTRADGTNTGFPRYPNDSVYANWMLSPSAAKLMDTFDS

The inhibition is the drop in the measured response relative to a control, in per cent. With `c1cc(-c2cnn3nc(N4CCOCC4)ccc23)nc(NC2CC2)n1`, the inhibition is 16.2% in assay [1]; -1.82% in assay [2]; 1.76% in [3]; 5.66% in assay [4]; 23.7% in assay [5]; 10.1% in assay [6]. Besides, the inhibition in [7] was 8.4%; in assay [8], 0.68%; in [9] it was -0.4%; in assay [10], 3.54%.
On to `Clc1ccc(-c2nn3ncccc3c2-c2ccnc(Nc3ccccc3)n2)cc1`, for which the inhibition in assay [1] was 42.2%; in assay [2], -2.2%; in assay [3] it was 4.63%; in [4] it was 4.17%; in assay [5], 9.1%; in assay [6], 6.5%. The inhibition in assay [7] was 39.3%; in assay [8] it was 1.99%; in [9], 5.97%; in assay [10] it was -4.66%.
For `CCn1c(-c2nonc2N)nc2cnc(Oc3cccc(NC(=O)c4ccc(N(C)C)cc4)c3)cc21`, the inhibition in assay [1] was 1.39%; in assay [2], 1.95%; in [3], 1.27%; in assay [4], 2.49%; in [5] it was 3.39%; in assay [6] it was 3.64%. Besides, the inhibition in assay [7] was 1.89%; in assay [8], -0.5%; in assay [9], 6.2%; in [10], -1.42%.
Turning to `CC(=O)Nc1cccc(C#Cc2cncnc2Nc2ccc(OCc3cccc(F)c3)c(Cl)c2)c1`, the inhibition came to 13.3% in assay [1]; 0.77% in [2]; 4.22% in assay [3]; 7.46% in assay [4]; 12.2% in [5]; 10.8% in assay [6]. The inhibition turned out to be 6.18% in assay [7], 2.87% in assay [8], 0.23% in [9] and 3.21% in assay [10].
For the compound `CC(C)(CO)CNC(=O)c1ccc2c(c1)/C(=N/Nc1ccc(S(N)(=O)=O)cc1)C(=O)N2`, the inhibition amounted to 56.3% in assay [1]; 3.52% in assay [2]; 2.41% in assay [3]; 0.74% in assay [4]; 3.7% in assay [5]; 5.77% in [6]. For the same compound, the inhibition is 34.2% in [7], -0.93% in assay [8], 0.39% in [9] and 0.61% in assay [10].
Regarding `CS(=O)(=O)CCNCc1ccc(-c2ccc3ncnc(Nc4ccc(OCc5ccccc5)c(C(F)(F)F)c4)c3c2)o1`, the inhibition in assay [1] was 6.81%; in assay [2], -2.49%; in assay [3], -4.8%; in assay [4] it was 3.04%; in [5] it was 6.52%; in [6], 6.38%. Further, the inhibition is 7.74% in assay [7], -2.3% in [8], -1.62% in [9] and -2.88% in [10].
`Cc1cccc2c1NC(=O)/C2=N\Nc1ccc(S(N)(=O)=O)cc1`: the inhibition in assay [1] was 18.8%; in assay [2], 4.93%; in [3] it was 2.48%; in assay [4], 2.26%; in assay [5], 1.51%; in assay [6] it was 4.47%. In addition, the inhibition in assay [7] is 6.45%; in assay [8], -0.7%; in assay [9], -2.11%; in assay [10] it was 3.45%.
For `CC(C)COC(=O)c1ccc2c(c1)/C(=C/Nc1ccc(S(N)(=O)=O)cc1)C(=O)N2`, the inhibition is 69.9% in assay [1]; -0.4% in assay [2]; 16.7% in [3]; 1.71% in assay [4]; 15.3% in [5]; 2.28% in assay [6]. Moreover, the inhibition in [7] turned out to be 39.5%; in [8] it was 5.32%; in assay [9], 3.32%; in assay [10], 4.14%.
For `CCN1CCC(CC(=O)Nc2n[nH]c3nnc(-c4cccc(F)c4F)cc23)CC1`, the inhibition in assay [1] was 6.9%; in assay [2] it was -3.31%; in assay [3], 1.81%; in assay [4], 1.13%; in assay [5], 3.93%; in assay [6] it was 5.1%. Besides, the inhibition is 0.53% in [7], -0.09% in [8], 0.68% in assay [9] and -0.02% in [10].
Turning to `COc1cc(Nc2nccc(Nc3ccc4c(C)n[nH]c4c3)n2)cc(OC)c1OC`, the inhibition in assay [1] came to 82.4%; in [2] it was 6.16%; in [3], 34.4%; in [4], 40.6%; in assay [5] it was 70%; in assay [6] it was 68.4%. The inhibition in [7] is 92.1%; in [8] it was 4.33%; in assay [9], 12.6%; in assay [10] it was -1.75%.
In the case of `COc1cc(N2CCN(C(C)C)CC2)ccc1Nc1nc(Nc2ccc(F)cc2C(N)=O)c2cc[nH]c2n1`, the inhibition in assay [1] is 16.6%; in assay [2] it was 0.61%; in assay [3] it was -0.44%; in assay [4], 51.8%; in assay [5], 81.8%; in [6] it was 6.34%. Also, the inhibition came out at 10.4% in [7], 1.36% in [8], 7.98% in [9] and 0.19% in [10].
For `Cc1ccc2c(-c3ccnc(Nc4ccccc4)n3)c(-c3ccc(F)cc3)nn2n1`, the inhibition in assay [1] was found to be 50.7%; in assay [2] it was 0.11%; in assay [3], 3.58%; in [4], 2.77%; in assay [5] it was 5.97%; in assay [6], 15.3%. For the same compound, the inhibition was 63.2% in assay [7], 1.58% in [8], 9.73% in [9] and -2.66% in assay [10].
As for `COc1cc2c(cc1Nc1nc(Nc3ccsc3C(N)=O)c3cc[nH]c3n1)N(C(=O)CN(C)C)CCC2(C)C`, the inhibition was 18.7% in assay [1]; -4.25% in assay [2]; 28.9% in assay [3]; 79.7% in assay [4]; 83.1% in [5]; 0.33% in assay [6]. The inhibition in assay [7] is 11.7%; in assay [8], -1.82%; in assay [9] it was -3.22%; in assay [10], -6.01%.
`c1ccc(-c2nc3n(c2-c2ccc4c(c2)OCO4)CCC3)nc1`: the inhibition in [1] is 1.82%; in assay [2], 0.69%; in assay [3], 1.59%; in assay [4], 4.52%; in assay [5], 4.91%; in [6], -7.85%. The inhibition in assay [7] is 2.73%; in assay [8], -0.53%; in assay [9], -1.55%; in assay [10], -1.33%.
Turning to `COc1ccc(-c2cc3c(N)ncnc3o2)cc1`, the inhibition in assay [1] is 4.56%; in assay [2], -4.17%; in [3] it was -1.06%; in assay [4], 2.19%; in assay [5], 4.11%; in [6], -1.14%. The inhibition in [7] came out at 7.59%; in [8], 1.52%; in assay [9], 3.06%; in assay [10], 0.62%.
Take `Cc1ccc(O)cc1Nc1ccnc2cc(-c3ccccn3)ccc12`: the inhibition is 93.5% in assay [1]; -2% in assay [2]; 4.51% in [3]; 6.57% in assay [4]; 7.97% in assay [5]; 61% in [6]. Also, the inhibition was 90.4% in assay [7], 9.32% in assay [8], 39.8% in assay [9] and -5.01% in [10].
